Bioassay records deposited in PubChem BioAssay by National Center for Advancing Translational Sciences (NCATS).
TDP1 inh – qHTS Assay for Inhibitors of Tyrosyl-DNA Phosphodiesterase (TDP1) | recombinant TDP1, AlphaScreen DNA substrate cleavage | Potency, µM (titrated, usually from 130 µM), actives largely listed as inhibitors | actives 0.28% (n = 350,000) | Tyrosyl-DNA phosphodiesterase 1 (Homo sapiens), Q9NUW8; note: nearly all actives have a fitted effect of over 40% in size
Target sequence (Q9NUW8 whole entry, looked up): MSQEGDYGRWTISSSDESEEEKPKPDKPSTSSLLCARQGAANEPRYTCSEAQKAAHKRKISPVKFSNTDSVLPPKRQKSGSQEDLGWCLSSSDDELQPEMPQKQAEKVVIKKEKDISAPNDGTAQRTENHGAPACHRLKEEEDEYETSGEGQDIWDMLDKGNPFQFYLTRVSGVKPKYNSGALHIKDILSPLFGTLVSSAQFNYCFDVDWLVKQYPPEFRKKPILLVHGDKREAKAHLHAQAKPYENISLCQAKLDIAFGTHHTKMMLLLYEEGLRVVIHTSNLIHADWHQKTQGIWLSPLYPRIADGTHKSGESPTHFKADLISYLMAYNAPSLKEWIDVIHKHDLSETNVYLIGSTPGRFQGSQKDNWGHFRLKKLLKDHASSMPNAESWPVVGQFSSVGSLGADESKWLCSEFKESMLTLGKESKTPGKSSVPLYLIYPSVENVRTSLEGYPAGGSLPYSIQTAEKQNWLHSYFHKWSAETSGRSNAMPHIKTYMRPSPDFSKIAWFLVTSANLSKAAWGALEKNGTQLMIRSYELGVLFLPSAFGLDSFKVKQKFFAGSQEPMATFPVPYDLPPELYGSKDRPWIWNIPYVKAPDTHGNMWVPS
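AlphaScreen read-out: signal falls as enzyme removes the 3' tyrosine-FITC from a 5'-biotinylated DNA oligo (15 nM, 5 min, RT). Enzyme was E. coli-made recombinant Tdp1 at 1 nM, exposed to compound for 15 min beforehand; beads 10 ug/ml, 10 min.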
TDP1 cell CPT – qHTS for Inhibitors of human tyrosyl-DNA phosphodiesterase 1 (TDP1): qHTS in cells in presence of CPT; chicken DT40 Tdp1-/-;hTDP1 cells + 20 nM CPT, ATP luminescence, 48 h; Potency, µM (series often up to 46.2 µM), hits mostly inhibitors; actives 12% (n = 420,000); note: nearly all actives have a fitted effect of over 55% in size
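Chicken DT40 Tdp1-/- cells stably complemented with human TDP1 were seeded at 400 cells/well in medium containing 20 nM camptothecin, exposed to pin-transferred compounds, and grown at 37 °C for at least 48 hr. Viability was read as ATP luminescence.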
uPA generation – qHTS for Inhibitors of Cell Surface uPA Generation; cell surface uPA generation assay, qHTS; Potency, µM (top dose mostly 38.3 µM), most hits filed as inhibitors; actives 0.31% (n = 330,000); active = well fitted inhibition curve with a large enough effect; inconclusive = small, poorly fitted or top-dose-only effect; inactive = no such curve, though single readings can be large or run the other way; tested in mouse RAW 264.7 cells; note: nearly all actives have a fitted effect of over 55% in size
DT40 TDP1 no CPT – qHTS for Inhibitors of human tyrosyl-DNA phosphodiesterase 1 (TDP1): qHTS in cells in absence of CPT; DT40 Tdp1-/- hTDP1 cells, no CPT, ATP luminescence, 48 h; Potency, µM (highest dose often 46.2 µM), hits mostly inhibitors; actives 15% (n = 420,000); AID 686978, 2013; note: nearly all actives have a fitted effect of over 55% in size
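Chicken DT40 Tdp1-/- cells complemented with human TDP1, screened without camptothecin (DMSO vehicle only), 400 cells/well. Compounds pin-transferred, cells incubated at 37 °C for at least 48 hr. Growth read as ATP-dependent luminescence (CellTiter-Glo, 30 min at RT).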
miR-21 act – qHTS Assay for Modulators of miRNAs and/orActivators of miR-21 | AID 2288, 2010 | 340,000 tested, under 10 active | HeLa miR-21 FLuc reporter, luciferase, 48 h | Potency, µM (series often up to 38.3 µM), actives largely listed as activators;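 note: miR-21 action dims this reporter so a rising signal means less miR-21 action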
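HeLa cells stably expressing CMV-driven firefly luciferase with a downstream miR-21 binding sequence, endogenously expressing miR-21, were treated with titrations (up to about 40uM final) for 48 hours at 37 degree Celsius. Luciferase luminescence was read after lysis.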
A number is an active result; . = inactive; ? = inconclusive; / = no result given; [ ] = remark or other dose. Hits are enriched below; roughly 16% of the tested compounds scored in any of these assays. Unless noted, calls come from the whole dose curve; as a rule, active = well fitted curve in the direction sought with a large enough effect; inconclusive = small, poorly fitted or top-dose-only effect, or another doubt; inactive = no such curve, though single readings can be large; an effect the other way counts as inactive or inconclusive.

SMILES | TDP1 inh | TDP1 cell CPT | uPA generation | DT40 TDP1 no CPT | miR-21 act
O=C(/C=C/c1ccco1)Nc1ccccn1 | . | 3.26µM | . | 3.26µM | .
CC(=O)C(Sc1nc(-c2ccc(F)cc2)nc2c1c(=O)n(C)c(=O)n2C)C(C)=O | / | / | / | / | .
Fc1ccc(/C=N/NC(=S)NCCc2ccccc2)cc1F | . | ? | . | ? | .
CCN(CC)C(=O)c1cc([N+](=O)[O-])cc2c1-c1ccc([N+](=O)[O-])cc1C2=C(C#N)C#N | . | 0.65µM | . | 16µM | .
CCOc1cc(/C=N\Nc2ccc([N+](=O)[O-])cc2)ccc1OCC(=O)Nc1ccc(C)c(C)c1 | . | 23µM | . | 15µM | .
COc1cccc(N2C(=NC(=O)C3CCCO3)SC3CS(=O)(=O)CC32)c1 (stereo not drawn) | . | . | . | . | .
CCCc1cnc2c(c1SCC(=O)Nc1ccccc1F)c(=O)n(C)c(=O)n2C | . | ? | / | 23µM | ?
CS(=O)(=O)N1N=C(c2cccs2)CC1c1ccccc1 (stereo not drawn) | . | . | . | . | .
Cc1cccc(C)c1N=C1NN=C(c2ccccc2F)CS1 | . | 21µM | . | 21µM | .
O=C(Nc1ccc(F)c(Cl)c1)c1csc([C@@H]2C[C@H](O)[C@@H](CO)O2)n1 | / | ? | / | . | /
Cc1cccc(OC(C)C(=O)Nc2nonc2-c2ccc(Br)cc2)c1C (stereo not drawn) | . | 25.9µM | / | 16.4µM | .
Cc1cc(C)c(-c2c(O)c3cccnc3n(C)c2=O)c(C)c1 | / | . | . | . | /
Cc1ccc(N(CC(=O)N2CCc3ccccc32)S(=O)(=O)c2cccs2)cc1 | . | ? | . | 18µM | .
O=c1c2ccccc2nc2ccc(NCc3ccco3)nn12 | 50.1µM | ? | . | ? | .
CCCCCCCCN(CCCCCCCC)c1ccc(/C=C/c2ccnc3ccccc23)cc1 | / | . | / | . | /
CC1(C)C2([N+](=O)[O-])CN3CC1([N+](=O)[O-])CN(C2)C3c1ccccc1 (stereo not drawn) | . | . | / | . | .
COc1ccc(Cl)cc1NC(=O)CN(C)C(=O)c1ccc(OCc2ccccc2)c(OC)c1 | / | ? | . | 23µM | /
CCC(c1nnc(SCC(=O)Nc2ccc(C(=O)Nc3ccccc3OC)cc2)o1)N(C)C (stereo not drawn) | . | . | . | . | .
Cn1cnc(S(=O)(=O)N2CCCCC2c2cc(C(=O)NCc3ccc(F)cc3)no2)c1 (stereo not drawn) | / | . | / | . | /
Cc1cc(C)cc(NC(=O)c2sc3nc(-c4cc5ccccc5oc4=O)[nH]c(=O)c3c2C)c1 | . | ? | / | . | .
Cc1cccnc1NC(=O)CCc1nnc2ccc(NCc3ccco3)nn12 | / | ? | ? | . | .
O=S(=O)(c1ccc(Cl)c(Cl)c1)c1snnc1-c1ccccc1 | . | 2.59µM | . | 3.26µM | ?
Cc1ccc(C(C#N)c2ccc3c(C(F)(F)F)cc(C(F)(F)F)nc3n2)cc1 (stereo not drawn) | . | 26µM | . | 18µM | .
CCOc1ccc(NC(=O)Cn2cc(S(=O)(=O)c3ccc(C)cc3)c(=O)c3cc(F)ccc32)cc1 | . | . | / | . | .
CC(=O)Oc1ccc(/C=C(\NC(=O)c2ccco2)C(=O)NCc2ccccc2)cc1 | / | . | . | . | .
SMILES | TDP1 inh | TDP1 cell CPT | uPA generation | DT40 TDP1 no CPT | miR-21 act
CC1(C)CC(=O)C2=C(C1)NC(Nc1nc3ccccc3o1)=NC2c1cccc(O)c1 (stereo not drawn) | . | . | / | ? | /
Oc1oc(-c2ccccc2)nc1C=Nc1ccccc1 | . | . | . | . | .
CC(C)Oc1ccc(CNC(=O)c2sc3ncccc3c2-n2cccc2)cc1 | . | 20.6µM | / | 18.4µM | .
NC(=NCCc1ccc(Cl)cc1)NS(=O)(=O)c1ccc(F)cc1 | . | ? | . | ? | .
COc1ccc(CCNC(=O)c2cc(-c3ccccc3)c(N3CCOCC3)s2)c(OC)c1OC | . | 8.2µM | . | 23µM | .
O=C(CNc1cccc(S(=O)(=O)N2CCOCC2)c1)Nc1ccc(C(F)(F)F)cc1 | . | ? | . | 16µM | /
O=C(NCCC1=CCCCC1)c1ccc(=O)oc1 | . | ? | . | . | .
C1=Cc2ccccc2/C1=C(\Cc1ccncc1)Oc1ccncc1 | / | 11.2µM | / | 14.1µM | /
CC(=O)N1CCC(C(=O)OCc2ccccc2F)(c2ccccc2)CC1 | . | ? | . | 21µM | .
CN(CCOc1ccccc1)C(=O)C1CCC(=O)N(CCc2ccc(Cl)cc2)C1 (stereo not drawn) | . | ? | . | ? | .
COc1cccc(C(=O)Nc2cccc(-c3ccc(N4CCOCC4)nn3)c2)c1 | . | . | 10µM | ? | /
COc1ccc(-c2c3c(nc4sc(C(=O)Nc5cccc(OC)c5)c(N)c24)CC(C)(C)CC3=O)cc1 | / | ? | / | 13µM | .
O=c1cc(-c2cc3ccccc3o2)c2cc(O)ccc2o1 | 50µM | . | . | ? | .
Clc1ccc(C(c2ccccc2)c2c[nH]c3ccccc23)s1 (stereo not drawn) | . | / | / | / | .
NC(=O)C1CCN(C(=O)c2ccc(NC(=O)c3nsc4ccccc34)cc2)CC1 | . | ? | / | ? | .
CC1CCCN(CCCOc2ccccc2-c2ccccc2)C1 (stereo not drawn) | . | ? | . | 23µM | .
O=C(Nc1cccc(S(=O)(=O)N2CCOCC2)c1)c1ccc2c(=O)n3c(nc2c1)CCCCC3 | . | 13µM | . | 10.3µM | .
O=c1cc(O)n(-c2ccc(F)cc2)c(=S)[nH]1 | . | . | . | . | .
CCSc1ccc([C@@H]2[C@H]3C(=O)N(CC)C(=O)[C@H]3[C@]3(C(=O)OC)CCCCN23)cc1OC | . | ? | . | 16µM | /
CCOC(=O)C1=C(N)OC2=C(C(=O)CC(C)(C)C2)C1c1ccc(CC)s1 (stereo not drawn) | . | . | . | . | .
CCCCCCN1CCN(C2CN(Cc3ccc(C)cc3)S(=O)(=O)C2)CC1 (stereo not drawn) | / | 23µM | / | ? | /
Cc1cccc2cc(/C=C3\N=C(c4ccccc4)OC3=O)c(N3CCOCC3)nc12 | . | ? | . | 23.1µM | .
CCCNC(=S)N1CCN(C)CC1 | / | . | . | . | .
CCn1nc(C)c(Br)c1-c1nc(-c2ccc(C)cc2)no1 | . | . | . | . | .
CCOCCc1nnc(NC(=O)C(C)Oc2ccccc2)s1 (stereo not drawn) | . | . | . | . | .
COc1cccc(N(CC(=O)NC2CC3CCC2C3)S(=O)(=O)c2ccccc2)c1 (stereo not drawn) | .[0.0935 µM] | . | . | ? | .
